Compounds with a hit are over-represented: about 19% of the library has one in this group of screens.
DT40 TDP1 CPT = DT40-hTDP1 cell growth loss with CPT | chicken DT40 Tdp1-/-;hTDP1 cells + 20 nM CPT, ATP luminescence, 48 h | Potency, µM (doses to about 46.2 µM), inactives show top-dose activity change, negative = growth inhibition, most hits filed as inhibitors | 420,000 tested, 12% active; further: potency means the concentration at half of the fitted maximal effect; nearly all actives have a fitted effect of over 55% in size
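Cell growth measured by CellTiter-Glo luminescence after a minimum 48 h, 37 C compound exposure with 20 nM CPT in Tdp1-knockout DT40 cells stably expressing hTDP1, seeded 400/well; qHTS titration format.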
IL1B secr inh = inflammasome signaling inhibition, IL-1 beta readout | THP-1 LPS/ATP IL-1B secretion, AlphaLISA, 16 h; stronger effect = lower value | activity change, % at 57.5 µM | 360,000 tested, 4.7% active; in the data active means activity change below about -50%; inconclusive means mostly about -30% to -49%
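Secreted IL-1B measured by AlphaLISA bead assay after 16 h compound exposure of THP-1 cells; compounds (final up to 57.5 uM) added 1 h before LPS (250 ng/mL) and ATP (1.25 mM) stimulation; lower signal means less secretion.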
HT1080-NT tox = kills 2HG-producing HT-1080-NT fibrosarcoma cells; Potency, µM (titrated, usually from 46.1 µM), for the others: at the top dose activity, negative = less viability, usual class: cytotoxic; AID 686970; 360,000 tested, 1.6% active; HT-1080-NT fibrosarcoma viability, CellTiter-Glo ATP luminescence, 48 h;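 further: NT is the 2HG producing partner of a matched IDH1 knockdown line; potency means the concentration at half of the fitted maximal effect; 0% = DMSO-treated cells and -100% = media-only wells without cells; nearly all actives have a fitted effect of over 55% in size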
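A 48-hour cytotoxicity screen used HT-1080-NT cells plated 2 hours before compound delivery. ATP-based CellTiter-Glo luminescence measured viability, normalized to DMSO and no-cell controls.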
TDP1 cell noCPT = qHTS for Inhibitors of human tyrosyl-DNA phosphodiesterase 1 (TDP1): qHTS in cells in absence of CPT; DT40 Tdp1-/- hTDP1 cells, no CPT, ATP luminescence, 48 h; Potency, µM (titrated, usually from 46.2 µM), for inactives: top-dose activity change, negative = growth inhibition, actives largely listed as inhibitors; AID 686978, 2013; 420,000 tested, 15% active; further: potency means the concentration at half of the fitted maximal effect; nearly all actives have a fitted effect of over 55% in size
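Growth kinetics read by CellTiter-Glo luminescence after ≥48 hr at 37 °C. Cells: DT40 Tdp1-/- stably carrying human TDP1, 400 per well, compound exposure in the absence of CPT (DMSO vehicle).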
HT1080 IDH1KD tx = toxicity to HT-1080 IDH1 knockdown cells (counter line) | HT-1080 IDH1 knockdown viability, ATP luminescence, 48 h | Potency, µM (top dose mostly 46.1 µM), for the others: at the highest dose activity, negative = toxicity, actives largely listed as cytotoxic | 360,000 tested, 2% active | AID 686971;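 further: potency means the concentration at half of the fitted maximal effect; 0% = DMSO wells and -100% = cell-free medium wells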
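Using the IDH1-knockdown HT-1080 line run in the same batch and compound series as the NT line, viability after 48 h at 37 °C was determined by CellTiter-Glo luminescence and expressed as % activity.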
* marks the source's active call; other numbers are inactive results; i = inactive; ? = inconclusive; nt = not tested or not shown; [ ] = remark or other dose. Unless noted, the call rests on the fitted dose curve; in most records, active means well fitted curve in the direction sought with a large enough effect; inconclusive means small, poorly fitted or top-dose-only effect, or another doubt; inactive means no such curve, though single readings can be large; an effect the other way counts as inactive or inconclusive. Unless noted, on the % scale 0 is the no-effect control and ±100 the full control effect.

SMILES | DT40 TDP1 CPT | IL1B secr inh | HT1080-NT tox | TDP1 cell noCPT | HT1080 IDH1KD tx
Cn1cc(Cc2ccccc2)c(=O)c(Cc2ccccc2)c1 | -20.6% | -6.9 | 8.0% | -1.2% | 11.5%
COc1cc(/C=N/NC(=O)C(=O)N2CCCCCC2)ccc1O | -0.3% | 7.7 | 8.3% | 8.3% | 2.1%
O=C(Nc1ccc(N2CCOCC2)cc1)C1CCCN(S(=O)(=O)c2cccc(C(F)(F)F)c2)C1 (stereo not drawn) | -8.8% | 9.5 | 2.2% | -15.4% | -1.0%
CCN(CC)S(=O)(=O)c1ccc(NC(=O)CSc2nnc3c(n2)[nH]c2ccccc23)cc1 | 7.08µM* | nt | 12.6µM* | 6.31µM* | 22.4µM*
Cc1[nH]n(C(N)=S)c(=O)c1N=Nc1ccc2ccccc2c1 | ? | 21.9 | -1.7% | ? | -7.3%
CCOC(=O)Cc1csc(NC(=O)NC2(C(F)(F)F)Oc3cc(Cl)c(Cl)cc3O2)n1 | 23.1µM* | 17.3 | ? | ? | -28.9%
CCOC(=O)c1c(C)[nH]c(C(=O)COC(=O)c2[nH]c(C)c(C(C)=O)c2C)c1C | 4.61µM* | 24.8 | 5.2% | 5.17µM* | -3.0%
Cc1cccc(NS(=O)(=O)c2ccc3c(c2)CCCN3C(=O)C2CCC2)c1C | 20.6µM* | nt | nt | ? | nt
Cc1cc(C)n(-c2ccc(C(=O)OCC(=O)Nc3ccc([N+](=O)[O-])cc3)cc2)n1 | 0.3% | 1.0 | 13.5% | -14.5% | 3.8%
CC(C)CCN1CCN(Cc2nc3c(s2)CCCC3)CC1CCO (stereo not drawn) | -19.1% | 22.1 | -0.7% | ? | -4.2%
Cc1cc(C)c(NC(=O)c2ccc(CNS(=O)(=O)c3cc(C(F)(F)F)ccc3Cl)cc2)c(C)c1 | 20.6µM* | -0.3 | -11.7% | 16.4µM* | -22.5%
C/C(=N/NC(=O)c1cnccn1)c1cccs1 | -0.3% | -5.3 | 0.8% | -31.8% | -8.1%
CCCc1ccc2oc(C(=O)NCCc3nc(C(=O)OCC)cs3)c(C)c2c1 | ? | i | -18.9% | ? | -15.3%
CCC1CN(CCNC(=O)c2cn3cc(C)ccc3n2)Cc2cc(OC)ccc2O1 (stereo not drawn) | 3.1%[9.04 µM] | nt | nt | ? | nt
C/C(=N\NC(N)=O)C1CC(Cc2ccccc2)C(=O)O1 (stereo not drawn) | 2.3% | 0.2 | 23.7% | 7.4% | -1.1%
CCN(CC)c1ccc(/C=C2/C(=O)c3ccc(C(=O)O)cc3C2=O)cc1 | 16.8% | 32.5 | 0.8% | 8.0% | 3.5%
Cc1[nH]nc2c1C(c1ccc(-c3ccc(Cl)cc3)o1)C(C#N)=C(N)O2 (stereo not drawn) | 13µM* | -100.8* | ? | ? | ?
COc1ccc(Br)cc1/C=C/C(=O)Nc1ccc(C)cc1 | 16.4µM* | -66.9* | -27.8% | 16.4µM* | ?
C[C@@H]1CC=C[C@@H]2[C@H]1C(=O)N(Cc1ccccc1)[C@H]2c1ccccc1Br | 18.4µM* | -15.6 | ? | 16.4µM* | ?
O=C(N/N=C/c1cc2c(cc1Br)OCO2)c1c[nH]c2ccccc12 | ? | ? | -14.2% | 20.6µM* | -10.4%
COc1cccc(NC(=O)CN2C(=O)NC3(CCCC3)C2=O)c1 | 2.9% | 17.0 | 2.3% | 5.8% | 1.8%
O=C(CC1SC(N2CCOCC2)=NC1=O)Nc1ccc(Cl)cc1 (stereo not drawn) | -16.8% | -5.7 | -4.3% | -25.8% | -0.4%
CCC(Oc1ccccc1)C(=O)Nc1nnc(S(=O)(=O)N(CC)CC)s1 (stereo not drawn) | -28.9% | nt | nt | -23.8% | nt
CCNC(=S)N=Nc1c(O)[nH]c2ccc(C(C)C)cc12 | 5.17µM* | -14.8 | 2.0% | 5.17µM* | -21.2%
COc1cccc(CNC(=O)CCc2nc3cc(S(=O)(=O)N4CCOCC4)ccc3n2C)c1 | -25.2% | -10.6 | 3.1% | -23.3% | -0.9%
SMILES | DT40 TDP1 CPT | IL1B secr inh | HT1080-NT tox | TDP1 cell noCPT | HT1080 IDH1KD tx
COc1cccc(/C=N/NC(=O)c2nc(-c3ccccc3)cc(-c3ccccc3)n2)c1O | 11.6µM* | 10.8 | ? | 9.2µM* | ?
COc1ccc(-n2nc([N+](=O)[O-])c(=NCc3cccnc3)n2O)cc1 | 16.4µM* | 23.3 | 1.2% | ? | 0.4%
O=c1[nH]c(Nc2ccc(F)cc2)cc2ccccc12 | -26.4% | 53.0 | 1.8%[9.24 µM] | ? | -1.8%
CN1CCN(c2ccccc2NC(=O)c2ccc(N3CCCCC3)c([N+](=O)[O-])c2)CC1 | 11.6µM* | -63.3* | -24.9% | 11.6µM* | -22.1%
O=C(Oc1cccc2cccnc12)c1cccc([N+](=O)[O-])c1 | 0.92µM* | -98.8* | ? | 0.731µM* | ?
O=C(CSc1nc(-c2ccccc2)c(-c2ccccc2)o1)N1CCOCC1 | 29.1µM* | -7.3 | -16.5% | 16.4µM* | -18.6%
COc1ccc(Cn2ccc3nc(C)c(C(=O)N4CCN(c5cc(C)ccc5C)CC4)cc3c2=O)cc1 | 20.6µM* | nt | nt | 23.1µM* | nt
CCOc1ccccc1CN1CCNC(=O)C1CC(=O)N(C)CCc1cnn(C)c1 (stereo not drawn) | -1.5% | 1.0 | 0.0% | 4.4% | 6.1%
CCOc1ccc(Cl)cc1-c1cc(C(=O)Nc2ccc(OC)nc2)[nH]n1 | ? | -17.6 | -1.4% | ? | -12.4%
COc1ccc(CNC(=O)c2cnccn2)cc1 | -10.8% | 0.0 | 9.0% | -10.6% | 5.1%
CC(C)C(N)c1csc(Nc2ccc(C(=O)NCCCO)cn2)n1 (stereo not drawn) | -1.3% | 5.9 | ? | -6.4% | 6.6%
COc1ccccc1Cc1nc2ccccc2nc1SCC(=O)NCc1ccc(F)cc1 | -0.6% | nt | nt | -4.0% | nt
COc1ccc(F)cc1S(=O)(=O)N1CCC2(CC1)OCCN2S(=O)(=O)c1cccs1 | ? | 4.1 | -0.3% | ? | -5.3%
N=c1ccn(Cc2ccc(Cl)cc2Cl)cc1 | 3.66µM* | ? | ? | 5.17µM* | -10.2%[9.24 µM]
OCCC1CN(CCCc2ccccc2)CCN1Cc1ccc(F)cc1 (stereo not drawn) | 0.3% | -15.6 | -9.7% | -25.1% | -3.8%
Cc1cccc(C)c1OCc1nc2ccccc2c(=O)n1/N=C/c1ccc(OCC(=O)O)cc1 | -25.5% | 6.4 | -8.2% | ? | -3.0%
COc1ccc(CNC(=O)CSc2nnc(C(F)(F)F)n2C)cc1 | 2.7% | 11.9 | 13.4% | 13.5% | 3.8%
COc1ccc(C2CCCN2C(=S)Nc2ccc(C)c(C)c2)cc1OC (stereo not drawn) | 9.4% | -17.9 | -5.1% | ? | 9.2%
O=C(O)C1CC(C2CCCCN2)CN2CCCCC12 (stereo not drawn) | -2.2% | nt | nt | 2.9% | nt
O=C1NC(=Nc2ccc(F)cc2)CS1 | 9.3% | 1.5 | 15.2% | -18.7% | -2.9%
CC1CN(c2nc3ccccc3nc2SCC(=O)Nc2ccc(F)cc2)CC(C)O1 (stereo not drawn) | 14.6µM* | -25.8 | -0.3% | ? | -10.0%
CCOc1ccc(-c2n[nH]c(=S)c3ccccc23)cc1 | 23.1µM* | 34.7 | -15.7% | ? | -5.4%
CCN(CC)C(=O)c1cccc(-c2csc(C(C)(O)c3ccc(OC)cc3)n2)c1 (stereo not drawn) | 5.8µM* | 3.8 | 5.8µM* | 4.61µM* | ?
